Common to all, as to set-up: scale not given: direction of the effect not stated beside the values
The target of experiment [1] is Protein translocase subunit SecA (Escherichia coli (strain K12)) (UniProt P10408). The experiment is described as follows: Assay to Identify E. coli SecA ATPase Inhibitors. The format is functional. Particulars: 30 µM.
Experiment [2] addresses T1, Ubiquitin-activating enzyme e1, putative (Leishmania donovani (strain BPK282A1)) (UniProt E9BSI1).
T1 sequence (whole entry): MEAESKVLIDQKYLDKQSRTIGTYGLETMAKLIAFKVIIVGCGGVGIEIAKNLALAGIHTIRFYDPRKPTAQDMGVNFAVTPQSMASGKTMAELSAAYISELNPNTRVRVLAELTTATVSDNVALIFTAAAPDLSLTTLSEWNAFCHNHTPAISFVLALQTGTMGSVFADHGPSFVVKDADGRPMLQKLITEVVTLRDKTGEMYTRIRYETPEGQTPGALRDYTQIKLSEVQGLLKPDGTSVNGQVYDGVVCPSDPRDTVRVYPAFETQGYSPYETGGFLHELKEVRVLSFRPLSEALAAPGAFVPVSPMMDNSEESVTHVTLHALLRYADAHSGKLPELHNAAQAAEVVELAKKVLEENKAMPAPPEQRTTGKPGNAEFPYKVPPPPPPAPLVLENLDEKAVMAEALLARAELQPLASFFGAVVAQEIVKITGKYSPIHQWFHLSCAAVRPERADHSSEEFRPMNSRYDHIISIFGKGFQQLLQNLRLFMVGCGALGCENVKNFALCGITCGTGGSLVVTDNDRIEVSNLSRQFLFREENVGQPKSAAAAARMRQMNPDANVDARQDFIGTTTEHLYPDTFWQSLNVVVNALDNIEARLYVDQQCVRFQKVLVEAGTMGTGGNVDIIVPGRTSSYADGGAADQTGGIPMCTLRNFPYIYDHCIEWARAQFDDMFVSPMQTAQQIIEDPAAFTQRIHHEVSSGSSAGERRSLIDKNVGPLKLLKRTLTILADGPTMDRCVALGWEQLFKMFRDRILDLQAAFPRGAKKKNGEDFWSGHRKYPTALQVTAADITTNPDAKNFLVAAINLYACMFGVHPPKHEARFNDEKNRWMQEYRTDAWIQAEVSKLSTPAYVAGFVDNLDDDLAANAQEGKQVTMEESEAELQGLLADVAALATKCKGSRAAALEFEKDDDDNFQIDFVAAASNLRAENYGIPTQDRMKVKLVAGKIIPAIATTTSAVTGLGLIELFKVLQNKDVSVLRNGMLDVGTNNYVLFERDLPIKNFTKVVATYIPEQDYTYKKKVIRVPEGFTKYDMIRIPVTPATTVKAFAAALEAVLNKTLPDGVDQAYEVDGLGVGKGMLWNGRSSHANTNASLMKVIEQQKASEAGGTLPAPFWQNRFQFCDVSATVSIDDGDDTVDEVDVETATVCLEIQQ
The experiment is described as follows: Leishmania donovani Ubiquitin Activating Enzyme (LdE1). Particulars: 30 µM. It is filed as functional.

Experiment [3] concerns the target T2, Aspartate--tRNA(Asp/Asn) ligase (Mycobacterium tuberculosis (strain ATCC 25618 / H37Rv)) (UniProt P9WFW3). Note: in the data most compounds retested in dose-response had high values.
T2 sequence (whole entry): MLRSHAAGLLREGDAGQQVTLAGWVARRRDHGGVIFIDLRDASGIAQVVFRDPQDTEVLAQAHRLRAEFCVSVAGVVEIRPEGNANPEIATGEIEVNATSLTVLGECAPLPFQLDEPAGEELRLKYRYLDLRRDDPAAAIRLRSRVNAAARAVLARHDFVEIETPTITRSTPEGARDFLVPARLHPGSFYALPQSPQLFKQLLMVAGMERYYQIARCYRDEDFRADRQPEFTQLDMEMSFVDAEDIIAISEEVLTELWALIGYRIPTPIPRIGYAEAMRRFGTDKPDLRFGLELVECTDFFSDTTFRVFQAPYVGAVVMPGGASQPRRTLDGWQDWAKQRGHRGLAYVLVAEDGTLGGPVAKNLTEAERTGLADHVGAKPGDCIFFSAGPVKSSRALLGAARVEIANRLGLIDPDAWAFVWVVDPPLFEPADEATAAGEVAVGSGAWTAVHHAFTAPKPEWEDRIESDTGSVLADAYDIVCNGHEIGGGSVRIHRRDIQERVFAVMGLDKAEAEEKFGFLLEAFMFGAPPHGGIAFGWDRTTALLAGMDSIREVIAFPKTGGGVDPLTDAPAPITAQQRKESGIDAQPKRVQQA
Kind of experiment: Assay for Asp RNA synthetase-1 from Mycobacterium tuberculosis. It is filed as functional. Particulars: 30 µM.

Experiment [4] concerns the target Sialic acid-binding Ig-like lectin 9 (Homo sapiens) (UniProt Q9Y336). The experiment is described as follows: Hs-Siglec9 ALPHAscreen SOP 20170721. Particulars: 10 µM. (Bead proximity is the source of the signal in Alpha formats.)
The next experiment has as its system Trypanosoma cruzi. Kind of experiment: Trypanosoma cruzi phosphomannomutase and mannose-1-phosphate guanylyltransferase assay. The format is functional. Particulars: 10 µM.
The target in experiment [5] is T3, Arginase-2, mitochondrial (Homo sapiens) (UniProt P78540).
T3 sequence (whole entry): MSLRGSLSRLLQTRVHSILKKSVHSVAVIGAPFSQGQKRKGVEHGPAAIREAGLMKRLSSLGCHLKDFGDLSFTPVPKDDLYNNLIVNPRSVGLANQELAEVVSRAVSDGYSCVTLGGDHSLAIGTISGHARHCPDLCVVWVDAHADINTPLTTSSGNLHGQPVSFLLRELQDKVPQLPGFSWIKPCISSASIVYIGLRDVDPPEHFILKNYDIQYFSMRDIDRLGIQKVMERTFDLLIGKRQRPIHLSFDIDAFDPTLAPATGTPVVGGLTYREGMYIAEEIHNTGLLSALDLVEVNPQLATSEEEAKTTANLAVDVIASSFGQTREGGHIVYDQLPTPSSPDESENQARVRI
The experiment is described as follows: in vitro enzyme assay to detect the production of urea directly proportional to the activity of Arginase II. Note: in the data most compounds retested in dose-response had high values. The format is functional. Particulars: 33.3 µM.

Experiment [6] concerns the target T4, Proteasome subunit beta (Trypanosoma cruzi) (UniProt O96673).
T4 sequence (whole entry): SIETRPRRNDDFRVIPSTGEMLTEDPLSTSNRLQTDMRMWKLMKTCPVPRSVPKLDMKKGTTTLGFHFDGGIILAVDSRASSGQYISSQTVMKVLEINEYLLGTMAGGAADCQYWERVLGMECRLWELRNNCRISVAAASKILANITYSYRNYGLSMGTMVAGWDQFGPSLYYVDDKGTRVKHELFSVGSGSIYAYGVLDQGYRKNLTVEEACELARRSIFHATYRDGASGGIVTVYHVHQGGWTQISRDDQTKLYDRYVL
The experiment is described as follows: Trypanosoma cruzi proteasome chymotrypsin-like activity (TcProtChymo) assay. Note: in the data most compounds retested in dose-response had high values. It is filed as functional. Particulars: 9.37 µM.

The species entered for the next experiment is Homo sapiens. The experiment is described as follows: To identify inhibition of the IFN signalling (Jak-Stat) pathway via expression of an eGFP reporter gene under the control of an IFN-stimulated response element (ISRE) containing MxA promoter. It is filed as functional. Particulars: 30 µM. (In general: Reporter assays use an easily measured gene product as a stand-in for the process of interest.)

Experiment [7] concerns the target Shiga toxin 2 (Escherichia coli O157:H7) (UniProt P09385+P09386). The experiment is described as follows: E. coli 0.157:H7 Shiga Toxin SOP - stx2 screening assay. It is filed as functional. Particulars: 30 µM.
The target in experiment [8] is T5, Tyrosyl-tRNA synthetase, putative (Trypanosoma cruzi (strain CL Brener)) (UniProt Q4DSP6).
T5 sequence (whole entry): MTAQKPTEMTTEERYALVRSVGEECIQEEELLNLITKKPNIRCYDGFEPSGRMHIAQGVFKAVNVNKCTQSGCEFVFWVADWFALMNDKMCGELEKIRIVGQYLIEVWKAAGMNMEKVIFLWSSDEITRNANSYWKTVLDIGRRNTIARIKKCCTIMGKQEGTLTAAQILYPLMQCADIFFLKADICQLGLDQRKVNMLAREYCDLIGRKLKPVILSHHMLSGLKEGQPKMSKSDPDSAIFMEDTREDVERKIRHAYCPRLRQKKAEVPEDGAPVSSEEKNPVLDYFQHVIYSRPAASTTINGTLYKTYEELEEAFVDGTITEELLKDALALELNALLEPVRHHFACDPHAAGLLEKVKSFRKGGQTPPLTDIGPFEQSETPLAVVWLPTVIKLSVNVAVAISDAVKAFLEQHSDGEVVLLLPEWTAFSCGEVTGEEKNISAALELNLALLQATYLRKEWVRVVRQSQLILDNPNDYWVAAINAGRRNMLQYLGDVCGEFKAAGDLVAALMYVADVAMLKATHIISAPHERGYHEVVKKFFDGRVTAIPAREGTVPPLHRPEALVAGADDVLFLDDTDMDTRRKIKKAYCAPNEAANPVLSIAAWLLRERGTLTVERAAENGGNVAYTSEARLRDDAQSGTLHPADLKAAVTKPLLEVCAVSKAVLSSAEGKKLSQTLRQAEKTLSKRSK
Kind of experiment: Trypanosoma cruzi tyrosyl tRNA synthetase (TcYRS) _High Tyrosine SOP. Note: in the data most compounds retested in dose-response had high values. It is filed as functional. Particulars: 30 µM.

Experiment [9] concerns the target T5, Tyrosyl-tRNA synthetase, putative (Trypanosoma cruzi (strain CL Brener)). Kind of experiment: Trypanosoma cruzi tyrosyl tRNA synthetase (TcYRS) SOP. It is filed as functional. Particulars: 30 µM.
The target of experiment [10] is Chromo domain-containing protein 1 (Saccharomyces cerevisiae (strain ATCC 204508 / S288c) (Baker's yeast)) (UniProt P32657). Kind of experiment: ScCHD-1 Enzyme Inhibition Assay. Note: in the data most compounds retested in dose-response had high values. It is filed as functional. Particulars: 30 µM.
Chain of Chromo domain-containing protein 1 (Saccharomyces cerevisiae (strain ATCC 204508 / S288c) (Baker's yeast)) (P32657 whole entry, the tested form may be a part): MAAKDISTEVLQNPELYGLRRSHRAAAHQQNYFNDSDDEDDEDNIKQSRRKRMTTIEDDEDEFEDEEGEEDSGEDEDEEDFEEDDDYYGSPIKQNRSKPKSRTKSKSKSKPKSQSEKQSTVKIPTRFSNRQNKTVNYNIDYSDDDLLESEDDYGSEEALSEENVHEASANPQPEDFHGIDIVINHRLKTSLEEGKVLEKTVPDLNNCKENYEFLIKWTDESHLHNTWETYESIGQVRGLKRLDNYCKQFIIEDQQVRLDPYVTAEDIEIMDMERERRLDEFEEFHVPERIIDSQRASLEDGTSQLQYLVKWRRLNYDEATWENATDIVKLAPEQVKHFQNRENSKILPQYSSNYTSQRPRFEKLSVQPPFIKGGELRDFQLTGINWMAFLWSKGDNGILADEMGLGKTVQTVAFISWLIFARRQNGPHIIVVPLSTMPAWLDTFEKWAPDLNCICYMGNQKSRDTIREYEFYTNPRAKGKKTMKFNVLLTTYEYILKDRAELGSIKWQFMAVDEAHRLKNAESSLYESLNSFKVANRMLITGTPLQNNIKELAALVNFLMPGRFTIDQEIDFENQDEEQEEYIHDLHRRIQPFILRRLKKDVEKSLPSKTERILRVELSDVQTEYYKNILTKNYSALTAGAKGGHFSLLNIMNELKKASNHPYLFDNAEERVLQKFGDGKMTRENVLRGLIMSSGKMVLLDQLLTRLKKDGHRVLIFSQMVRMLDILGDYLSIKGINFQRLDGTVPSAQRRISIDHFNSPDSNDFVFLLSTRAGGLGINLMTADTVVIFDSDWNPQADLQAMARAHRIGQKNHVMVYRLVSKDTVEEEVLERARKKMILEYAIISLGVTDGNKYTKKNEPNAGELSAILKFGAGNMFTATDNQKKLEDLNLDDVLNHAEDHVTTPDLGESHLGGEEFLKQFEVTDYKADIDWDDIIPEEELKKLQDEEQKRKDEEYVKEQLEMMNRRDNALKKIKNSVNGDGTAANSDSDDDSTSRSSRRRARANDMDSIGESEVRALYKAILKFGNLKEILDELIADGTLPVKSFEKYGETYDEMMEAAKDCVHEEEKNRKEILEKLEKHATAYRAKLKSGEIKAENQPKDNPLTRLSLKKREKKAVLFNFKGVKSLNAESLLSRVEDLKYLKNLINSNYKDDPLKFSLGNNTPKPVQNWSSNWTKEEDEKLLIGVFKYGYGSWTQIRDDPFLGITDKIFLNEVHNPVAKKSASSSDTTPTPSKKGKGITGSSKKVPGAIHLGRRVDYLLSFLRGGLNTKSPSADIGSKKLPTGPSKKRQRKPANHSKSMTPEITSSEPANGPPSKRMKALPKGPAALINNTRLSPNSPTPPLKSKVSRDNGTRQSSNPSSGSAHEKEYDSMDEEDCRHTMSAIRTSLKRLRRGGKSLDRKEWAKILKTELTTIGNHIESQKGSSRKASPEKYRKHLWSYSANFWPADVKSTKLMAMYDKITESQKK

These results are taken from ChEMBL document CHEMBL3988442, “University of Dundee, Small-Polar-MMV Screening Library” (2021).

For part of these data: Potency and affinity values are given separately.

Chain of Protein translocase subunit SecA (Escherichia coli (strain K12)) (P10408 whole entry): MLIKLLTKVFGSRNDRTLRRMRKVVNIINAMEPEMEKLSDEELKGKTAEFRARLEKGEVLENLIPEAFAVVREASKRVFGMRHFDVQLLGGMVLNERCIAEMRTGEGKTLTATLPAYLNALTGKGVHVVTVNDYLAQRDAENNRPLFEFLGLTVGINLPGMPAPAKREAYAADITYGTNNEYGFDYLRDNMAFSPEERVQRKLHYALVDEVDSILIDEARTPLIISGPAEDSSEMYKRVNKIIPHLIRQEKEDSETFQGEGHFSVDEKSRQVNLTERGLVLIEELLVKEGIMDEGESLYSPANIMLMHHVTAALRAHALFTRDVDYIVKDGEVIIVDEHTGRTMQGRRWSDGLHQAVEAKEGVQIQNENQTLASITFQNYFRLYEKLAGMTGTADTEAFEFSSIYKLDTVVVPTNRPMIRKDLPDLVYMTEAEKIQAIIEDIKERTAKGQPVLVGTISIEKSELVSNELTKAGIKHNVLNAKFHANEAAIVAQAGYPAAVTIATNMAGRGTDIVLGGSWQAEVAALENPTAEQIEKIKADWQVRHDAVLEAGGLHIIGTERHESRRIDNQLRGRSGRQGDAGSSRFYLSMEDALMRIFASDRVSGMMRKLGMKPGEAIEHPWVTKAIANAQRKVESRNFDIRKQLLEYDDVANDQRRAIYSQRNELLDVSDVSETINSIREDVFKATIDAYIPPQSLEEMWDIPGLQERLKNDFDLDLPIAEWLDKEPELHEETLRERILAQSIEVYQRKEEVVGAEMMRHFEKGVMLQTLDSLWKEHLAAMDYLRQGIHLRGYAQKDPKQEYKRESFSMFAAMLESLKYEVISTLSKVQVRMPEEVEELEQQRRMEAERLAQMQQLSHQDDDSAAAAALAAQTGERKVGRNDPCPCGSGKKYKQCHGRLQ
Chain of Sialic acid-binding Ig-like lectin 9 (Homo sapiens) (Q9Y336 whole entry): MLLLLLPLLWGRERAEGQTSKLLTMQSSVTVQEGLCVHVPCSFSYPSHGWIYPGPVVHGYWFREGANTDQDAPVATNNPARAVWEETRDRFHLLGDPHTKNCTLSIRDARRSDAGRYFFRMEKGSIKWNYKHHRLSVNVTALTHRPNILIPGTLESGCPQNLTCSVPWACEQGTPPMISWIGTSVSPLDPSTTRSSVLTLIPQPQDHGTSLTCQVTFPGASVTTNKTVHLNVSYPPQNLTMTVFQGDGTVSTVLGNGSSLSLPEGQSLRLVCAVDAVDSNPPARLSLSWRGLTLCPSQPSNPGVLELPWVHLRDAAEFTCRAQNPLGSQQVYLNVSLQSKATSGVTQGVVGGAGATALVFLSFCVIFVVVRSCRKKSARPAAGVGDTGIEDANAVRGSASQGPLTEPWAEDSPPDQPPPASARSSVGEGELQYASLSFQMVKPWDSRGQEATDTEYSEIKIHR

In the case of `C[C@H]1C(=O)NC[C@H]2CN(Cc3ccccc3)C[C@H]21`, the Percent Effect in [1] is -1.35%; in experiment [2], -1.3%; in experiment [3] it was 0.819%; in experiment [4] it was -0.437%; in the experiment on Trypanosoma cruzi it was 1.5%; in experiment [5], -0.457%. Moreover, the Percent Effect in experiment [6] was -1.12%; in the experiment listed under Homo sapiens, 13.9%; in experiment [7] it was 5.59%; in experiment [8] it was 4.83%; in experiment [9] it was 0%; in [10], 0.883%.

In the case of `Cc1cc(CN2CC[C@H]3C[C@H](C(=O)N(C)C)O[C@@H]3C2)no1`, the Percent Effect in experiment [1] is -4.45%; in experiment [2], 3.9%; in experiment [3], -0.0763%; in [4] it was 14.4%; in the experiment with Trypanosoma cruzi, 5.36%; in [5], 12.6%. Moreover, the Percent Effect in experiment [6] was 13.3%; in the experiment listed under Homo sapiens it was -6.77%; in experiment [7] it was -6.84%; in experiment [8], 2.63%; in [9], -5.13%; in experiment [10] it was 20.4%.

For `O=C(Cn1ccc2c(Cl)cccc21)N1CCC2(CC1)OCCO2`, the Percent Effect was -2.33% in experiment [1]; 10.8% in experiment [2]; 0.188% in [3]; 5.66% in experiment [4]; 1.46% with Trypanosoma cruzi; 49.3% in experiment [5]. Besides, the Percent Effect in experiment [6] was 11.8%; in the experiment filed under Homo sapiens, 12.8%; in [7], 1.14%; in experiment [8] it was 4.79%; in experiment [9], 19.5%; in [10] it was -2.23%.

For `Cc1nn(C)c(N(C)C)c1CNC(C)Cc1c(F)cccc1F` (stereo not given), the Percent Effect is -1.71% in [1]; 26% in experiment [2]; 3.29% in experiment [3]; 10.5% in experiment [4]; 4.85% with Trypanosoma cruzi; 5.12% in [5]. Moreover, the Percent Effect in experiment [6] is 7.89%; in the experiment listed under Homo sapiens, 5.28%; in experiment [7], -17.2%; in experiment [8] it was 6.86%; in experiment [9] it was 23.5%; in experiment [10] it was -9.67%.

For `CC(C)c1nccc([C@H]2C[C@@H]3CCN(Cc4ccco4)C[C@H]3O2)n1`, the Percent Effect in experiment [1] was -6.35%; in [2] it was -3.9%; in experiment [3] it was 9.38%; in [4], 3.38%; with Trypanosoma cruzi, 4.58%; in experiment [5], -7.69%. The Percent Effect in experiment [6] is 14.4%; in the experiment filed under Homo sapiens, 3.14%; in experiment [7], 5.36%; in experiment [8], 6.84%; in experiment [9], 15.4%; in experiment [10], 1.21%.
